The source of these data is PubChem BioAssay (NCI).

Some test systems named below: SK-MEL-2 melanoma; EKVX NSCLC; SN12C renal; UO-31 renal; TK-10 renal; ACHN renal; CAKI-1 renal; A498 renal; CCRF-CEM leukemia; MOLT-4 leukemia; SR leukemia; RPMI-8226 leukemia; OVCAR-8 ovarian; OVCAR-5 ovarian; OVCAR-4 ovarian; SK-OV-3 ovarian; IGROV1 ovarian; OVCAR-3 ovarian; HS 578T breast; NCI/ADR-RES ovarian.
Assay in all cases: NCI-60 one-dose screen, 48 h (100 = growth as untreated, 0 = no growth, -100 = all killed)
Common to all, as to details: 10 µM unless noted

About 83,000 compounds went through this panel and 20% of them were active in at least one assay; those are over-represented in the sample as a whole.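 Step 1: grow cells in 96-well plates. Step 2: add test compound at a single concentration. Step 3: incubate 48 h. Step 4: record percent growth.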 Unmarked numbers belong to inactive results. Calls of active or inactive are those of the source. Rule for the calls: active = growth percent below 10; inactive = the rest.

For the compound `COc1ccc(-c2cc(-c3ccc(Cl)cc3)c(C#N)c(=O)n2CCCCC(=O)NO)cc1`, the growth was 88% with SK-MEL-2 melanoma; 71.9% in the test with EKVX NSCLC; 68.7% in the test with SN12C renal; -16.4% (active) in the test on UO-31 renal; 70.4% in the test with TK-10 renal; 34.6% in the test with ACHN renal. Moreover, the growth in the test on CAKI-1 renal is -13.2% (active); with A498 renal, 95.4%; in the test on CCRF-CEM leukemia, 63.9%; in the test with MOLT-4 leukemia, 80.6%; in the test with SR leukemia, 40.3%; with RPMI-8226 leukemia, 34%. In addition, the growth is 53.9% with OVCAR-8 ovarian; 63.9% in the test with OVCAR-5 ovarian; 74.9% in the test on OVCAR-4 ovarian; 89.3% in the test with SK-OV-3 ovarian; 69% with IGROV1 ovarian; 75% in the test on OVCAR-3 ovarian. The growth in the test on HS 578T breast is 87.8%; with NCI/ADR-RES ovarian it was 10.8%.

Regarding `O=C(Nc1ccc(Cl)cc1)C1=NCCCCN1`, the growth with SK-MEL-2 melanoma was 97.7%; in the test with EKVX NSCLC, 80%; with SN12C renal it was 94.5%; in the test on UO-31 renal, 55.4%; in the test with TK-10 renal it was 90%; in the test with ACHN renal, 59.1%. The growth is 53.8% with CAKI-1 renal; 98.6% with A498 renal; 89.2% with CCRF-CEM leukemia; 95.4% with MOLT-4 leukemia; 116% with SR leukemia; 96.3% in the test on RPMI-8226 leukemia. The growth with OVCAR-8 ovarian was 91%; with OVCAR-5 ovarian it was 85.6%; in the test with OVCAR-4 ovarian, 109%; with SK-OV-3 ovarian, 88.1%; with IGROV1 ovarian, 79.8%; in the test on OVCAR-3 ovarian, 96.9%. Moreover, the growth in the test with HS 578T breast was 97.9%; in the test on NCI/ADR-RES ovarian it was 89.3%.

Turning to `Cc1cc([N+](=O)[O-])ccc1NC(=O)c1ccc2c(c1)nc(-c1ccccc1)n2C1CCCCC1`, the growth with SK-MEL-2 melanoma was 87.4%; with EKVX NSCLC, 73%; with SN12C renal, 98.6%; in the test with UO-31 renal, 62.4%; in the test with TK-10 renal, 84.3%; in the test with ACHN renal it was 89.6%. Also, the growth with CAKI-1 renal was 70.3%; with A498 renal it was 122%; in the test on CCRF-CEM leukemia, 68.5%; in the test on MOLT-4 leukemia, 52%; in the test with SR leukemia, 39.5%; with RPMI-8226 leukemia, 76.2%. Also, the growth with OVCAR-8 ovarian was 87.6%; in the test with OVCAR-5 ovarian, 95.5%; in the test with OVCAR-4 ovarian, 95.2%; with SK-OV-3 ovarian, 100%; in the test on IGROV1 ovarian, 111%; with OVCAR-3 ovarian it was 92.8%. Also, the growth is 88.1% in the test on HS 578T breast and 87.9% with NCI/ADR-RES ovarian.

`COc1ccc(/C=C\c2cc(OC)c(OC)c(OC)c2)cc1OCC(=O)Nc1nc2ccccc2s1`: the growth in the test on SK-MEL-2 melanoma is 26.7%; in the test on EKVX NSCLC, 55.8%; in the test on SN12C renal, 34.9%; in the test with UO-31 renal, 4.73% (active); in the test on TK-10 renal, 4.64% (active); in the test with ACHN renal it was 16.9%. Also, the growth was 17.6% in the test with CAKI-1 renal; 25.1% in the test on A498 renal; 35.3% in the test with CCRF-CEM leukemia; 6.31% (active) in the test on MOLT-4 leukemia; 9.4% (active) with SR leukemia; 22.5% with RPMI-8226 leukemia. The growth in the test on OVCAR-8 ovarian is 19%; with OVCAR-5 ovarian it was 65%; in the test with OVCAR-4 ovarian, 49.2%; in the test on SK-OV-3 ovarian, 30.4%; in the test with IGROV1 ovarian it was 3.36% (active); in the test on OVCAR-3 ovarian, 0.388% (active). Besides, the values for the growth with HS 578T breast and with NCI/ADR-RES ovarian were 11.3% and 12.7%, respectively.

For the compound `Cc1c(C(=O)C(SC(=S)N2CCOCC2)SC(=S)N2CCOCC2)nnn1-c1ccc([N+](=O)[O-])cc1`, the growth in the test on SK-MEL-2 melanoma was 106%; in the test with EKVX NSCLC, 113%; in the test with SN12C renal, 96.4%; in the test with UO-31 renal, 74.7%; with TK-10 renal, 100%; with ACHN renal, 98%. Moreover, the growth was 94.9% in the test with CAKI-1 renal; 128% in the test with A498 renal; 67.9% in the test on CCRF-CEM leukemia; 91.1% in the test on MOLT-4 leukemia; 69.7% in the test with SR leukemia; 90.1% in the test on RPMI-8226 leukemia. Further, the growth with OVCAR-8 ovarian was 99.1%; in the test with OVCAR-5 ovarian it was 102%; in the test on OVCAR-4 ovarian, 109%; with SK-OV-3 ovarian it was 93.3%; in the test with IGROV1 ovarian it was 98%; in the test on OVCAR-3 ovarian, 108%. Also, the figures for the growth in the test with HS 578T breast and with NCI/ADR-RES ovarian were 123% and 111%, respectively.

For `CSc1nc(N)c2c(n1)NC(c1ccccc1)C1CCc3ccccc3C1=N2` (stereo not given), the growth in the test on SK-MEL-2 melanoma was 30.1%; with EKVX NSCLC, 40.9%; in the test with SN12C renal it was 65.7%; with UO-31 renal it was 43%; in the test on TK-10 renal it was 112%; with ACHN renal, 72.3%. The growth with CAKI-1 renal is 48.2%; with A498 renal it was 42.7%; with CCRF-CEM leukemia it was 20%; in the test on MOLT-4 leukemia, 27.9%; in the test on SR leukemia it was 8.22% (active); with RPMI-8226 leukemia, 36.6%. In addition, the growth with OVCAR-8 ovarian is 42.1%; in the test on OVCAR-5 ovarian, 121%; in the test with OVCAR-4 ovarian it was 41.6%; with SK-OV-3 ovarian it was 85.8%; in the test on IGROV1 ovarian, 40.4%; with OVCAR-3 ovarian it was 43.9%. The growth was 62% in the test with HS 578T breast and 35.8% in the test with NCI/ADR-RES ovarian.

Consider `O=c1oc2ccccc2cc1-c1nn(-c2ccccc2)cc1/C=N/Nc1nc(-c2ccccc2)c(N=Nc2ccccc2)s1`, for which the growth with SK-MEL-2 melanoma was 64.9%; in the test on EKVX NSCLC it was 82.3%; in the test with SN12C renal it was 103%; in the test with UO-31 renal, 73.4%; in the test with TK-10 renal, 95.1%; with ACHN renal, 92.9%. Besides, the growth in the test on CAKI-1 renal is 62.8%; in the test on A498 renal, 70.2%; with CCRF-CEM leukemia, 69.7%; in the test on MOLT-4 leukemia it was 53.5%; in the test with SR leukemia, 21.9%; with RPMI-8226 leukemia, 63.1%. The growth is 77.9% in the test with OVCAR-8 ovarian; 102% with OVCAR-5 ovarian; 84.7% in the test with OVCAR-4 ovarian; 82.8% in the test with SK-OV-3 ovarian; 81.7% in the test with IGROV1 ovarian; 57.1% in the test on OVCAR-3 ovarian. Further, the growth in the test with HS 578T breast is 87.5%; in the test on NCI/ADR-RES ovarian, 63.7%.

On to `c1ccc(-c2cn3nc(-c4c[nH]c5ccccc45)sc3n2)cc1`, for which the growth with SK-MEL-2 melanoma was 94.4%; in the test on EKVX NSCLC, 70.3%; in the test with SN12C renal it was 83%; with UO-31 renal, 46.4%; in the test on TK-10 renal it was 105%; in the test with ACHN renal, 83.3%. In addition, the growth in the test on CAKI-1 renal was 66.1%; with A498 renal it was 89.9%; with CCRF-CEM leukemia, 86.4%; with MOLT-4 leukemia, 83.9%; in the test with SR leukemia it was 21.7%; in the test on RPMI-8226 leukemia, 91.8%. Further, the growth with OVCAR-8 ovarian was 93.3%; with OVCAR-5 ovarian, 74.2%; in the test on OVCAR-4 ovarian, 70.4%; in the test with SK-OV-3 ovarian, 80.4%; in the test on IGROV1 ovarian, 56.5%; with OVCAR-3 ovarian, 86.1%. In addition, the growth is 84.5% in the test with HS 578T breast and 84.3% in the test on NCI/ADR-RES ovarian.
